Measured values: PubChem BioAssay
Calls of active or inactive are those of the source. No rule for the calls is given here.

Target: L-lactate dehydrogenase (Plasmodium falciparum (isolate CDC / Honduras)) (UniProt Q27743)
Assay: PfLDH activity inhibition – cell lysate, 3D7 strain, counter-screen for P. falciparum growth inhibition project (AID 2304);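 also: 0% = vehicle and 100% = reference inhibitor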
Settings: P. falciparum 3D7 crude extract, LDH APAD/NBT absorbance; at 2 µM; active compounds read high

L-lactate dehydrogenase (Plasmodium falciparum (isolate CDC / Honduras)), sequence (Q27743 whole entry, looked up): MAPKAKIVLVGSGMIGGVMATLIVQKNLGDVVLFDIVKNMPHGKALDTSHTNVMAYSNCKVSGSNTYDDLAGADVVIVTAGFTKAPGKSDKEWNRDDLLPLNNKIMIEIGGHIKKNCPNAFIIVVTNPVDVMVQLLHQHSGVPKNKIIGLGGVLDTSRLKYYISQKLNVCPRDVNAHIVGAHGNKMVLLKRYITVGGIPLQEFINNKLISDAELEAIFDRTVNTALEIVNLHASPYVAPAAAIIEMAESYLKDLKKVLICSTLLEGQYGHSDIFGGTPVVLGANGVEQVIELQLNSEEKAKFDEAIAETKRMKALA

SMILES	inhibition
Cc1[nH]c(C)c(-c2ccc(OCCCc3ccccn3)cc2)c(=O)c1Br	5% (inactive)
Cc1ccc2[nH]c3c(NCCN(C)C)ncnc3c2c1	0% (inactive)
Cc1cccc2[nH]c(-c3ccc(-c4cccc(NC(=O)c5cccc(C(N)=O)c5)c4)cc3)nc12	-1% (inactive)
Cc1cccc(C)c1OC(=O)[C@@H](C)[C@@H](O)C1(Sc2ccccc2)CCN(C)CC1	1% (inactive)
N#Cc1ccc(-c2ccc(C(=O)NCC3CCN(CCN4CCC(c5ccc6c(c5OCC(N)=O)CCCC6)CC4)CC3)cc2)cc1	-7% (inactive)
Cc1ccc(CN2CCCCC(NC(=O)c3cc4ccccc4s3)C2)cc1 (stereo not given)	-1% (inactive)
CCCN(CCC)CCOc1ccc(C(O)(C#CC(O)(c2ccc(OCCN(CCC)CCC)cc2)c2cccc(Cl)c2)c2cccc(Cl)c2)cc1 (stereo not given)	6% (inactive)
CC(C#N)Cc1ccc(-c2cnc(N)c3cc(-c4ccnc(N)n4)ccc23)cc1 (stereo not given)	0% (inactive)
O=C(/C=C/c1ccc(C(F)(F)F)cc1)NCCCCCN1CCN(C(=O)Nc2ccc(F)c(Cl)c2)CC1	-2% (inactive)
O=C(NCC1CCN(CCN2CCc3ccc4c(c3C2)OCO4)CC1)c1ccc(-c2ccc(C(F)(F)F)cc2)cc1	-5% (inactive)
CCNc1cc(C)nc(Nc2ccc(NC(=O)c3ccco3)cc2)n1	-2% (inactive)
CN(C)Cc1cccc(-c2cnc(N)c(-c3nc4ccc(S(C)(=O)=O)cc4[nH]3)c2)c1	-2% (inactive)
O=c1ccc(-c2nc3cc(Cl)c(Cl)cc3n2Cc2ccc(Cl)cc2Cl)c[nH]1	-8% (inactive)
CCc1c(C)nc(-n2nc(C)cc2NC(=O)c2cccc3ccccc23)[nH]c1=O	1% (inactive)
COc1ccc2c(=O)c3ccc(OC)cc3[nH]c2c1	1% (inactive)
NS(=O)(=O)c1ccccc1Nc1nc(Nc2ccc(N3CCOCC3)cc2)nc2c1CCC2	-1% (inactive)
Nc1nonc1-c1nc2c(-c3cccc(Cl)c3)nccc2n1CCCNC(=O)Cc1ccc(Cl)cc1	-2% (inactive)
Cc1ccc(O)c(C(=O)c2cnc3c(c2)c(-c2ccc(F)cc2)c(C#N)c(=O)n3C)c1	2% (inactive)
Cc1noc(C)c1-c1cccc(CNCc2ccc(-c3ccc(-c4nc5ccc(C(F)(F)F)cc5[nH]4)s3)cc2)c1	3% (inactive)
COc1ccc2nccc(N3CCC(O)(CCNCc4ccc5c(n4)NC(=O)CO5)CC3)c2n1	-4% (inactive)

SMILES	inhibition
COc1ccc(NC(=O)[C@H](Cc2ccccc2)Nc2cc(C)nc(NCCN3CCCC3)n2)cc1	-2% (inactive)
CCOc1cc2ncnc(Nc3cc(Cl)c(Cl)c(Cl)c3)c2cc1OCC	-3% (inactive)
Cc1cccc(Nc2nccc(NCC(O)c3ccc(C(F)(F)F)cc3)n2)c1 (stereo not given)	0% (inactive)
Cn1cncc1C(=O)Nc1cccc(-c2ccc(-c3nc4ccccc4[nH]3)cc2)c1	1% (inactive)
CCN(CC)CC(O)Cc1c2ccc([N+](=O)[O-])cc2nc2cc(OC)c(OC)cc12 (stereo not given)	-6% (inactive)
O=C(Nc1ccccc1F)NC1CCN(c2ccnc(Nc3ccc(F)cc3)n2)C1 (stereo not given)	-7% (inactive)
O=C(NCCN1CCN(S(=O)(=O)c2ccc(OC3CCNCC3)c(Br)c2)CC1)c1ccc(Cl)c(Cl)c1	-3% (inactive)
O=C(/C=C/c1ccc(Cl)c(Cl)c1)NCCCCCCN1CCCN(C(=O)Nc2ccc(Cl)c(C(F)(F)F)c2)CC1	-4% (inactive)
C[C@@H](Oc1cc(-n2cnc3ccc(OCC4CCN(S(C)(=O)=O)CC4)cc32)sc1C(N)=O)c1ccccc1C(F)(F)F	5% (inactive)
c1cc(CNCC2CCCO2)cc(-c2ccc(-c3nc4ccccc4[nH]3)s2)c1 (stereo not given)	-2% (inactive)
COC(=O)c1cccc(CNCc2ccc(-c3ccc(-c4nc5c(C)cccc5[nH]4)s3)cc2)c1	0% (inactive)
COc1ccc(NC(=O)NC2CCN(CCCOc3cc(C)nc4ccccc34)CC2)cc1OC	2% (inactive)
COc1cccc(NC(=O)c2ccc(NCCCN3CCC(C)CC3)c([N+](=O)[O-])c2)c1	-6% (inactive)
Nc1c2ccccc2nc2cc(Cl)ccc12	-3% (inactive)
COc1ccc2nccc(N3CCC(CCNCc4ccc5c(n4)NC(=O)CO5)CC3)c2n1	-7% (inactive)
Cc1cc(N(C)C)nc(Nc2ccc(NC(=O)c3ccccc3C)cc2)n1	-2% (inactive)
CN1CCN(c2cc(NC(=O)c3ccc(-c4ccc(Cl)cc4)cc3)ccc2Cl)CC1	-2% (inactive)
Oc1ccc(CCNc2nc(N/N=C/C=C/c3ccc(Cl)cc3)nc(N3CCNCC3)n2)cc1	2% (inactive)
COc1ccc2nccc(N3CCC(SCCNCc4cc5c(cn4)OCCO5)C3)c2n1 (stereo not given)	2% (inactive)
COc1ccc2nccc([C@@H](O)CN3CCC(NCc4ccc5c(c4)NC(=O)CO5)CC3)c2c1	5% (inactive)

Tested on: not listed separately
Assay: inhibition of 3D7 malaria parasite growth – strain 3D7 (AID 2306);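 also: 0% = DMSO wells and 100% = chloroquine plus artemisinin control wells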
Settings: P. falciparum 3D7 erythrocytic growth, LDH absorbance, 72 h; at 2 µM; active compounds read high

SMILES	growth inhibition
Cc1[nH]c(C)c(-c2ccc(OCCCc3ccccn3)cc2)c(=O)c1Br	98% (active)
Cc1ccc2[nH]c3c(NCCN(C)C)ncnc3c2c1	99% (active)
Cc1cccc2[nH]c(-c3ccc(-c4cccc(NC(=O)c5cccc(C(N)=O)c5)c4)cc3)nc12	84% (active)
Cc1cccc(C)c1OC(=O)[C@@H](C)[C@@H](O)C1(Sc2ccccc2)CCN(C)CC1	98% (active)
N#Cc1ccc(-c2ccc(C(=O)NCC3CCN(CCN4CCC(c5ccc6c(c5OCC(N)=O)CCCC6)CC4)CC3)cc2)cc1	99% (active)
Cc1ccc(CN2CCCCC(NC(=O)c3cc4ccccc4s3)C2)cc1 (stereo not given)	94% (active)
CCCN(CCC)CCOc1ccc(C(O)(C#CC(O)(c2ccc(OCCN(CCC)CCC)cc2)c2cccc(Cl)c2)c2cccc(Cl)c2)cc1 (stereo not given)	101% (active)
CC(C#N)Cc1ccc(-c2cnc(N)c3cc(-c4ccnc(N)n4)ccc23)cc1 (stereo not given)	96% (active)
O=C(/C=C/c1ccc(C(F)(F)F)cc1)NCCCCCN1CCN(C(=O)Nc2ccc(F)c(Cl)c2)CC1	89% (active)
O=C(NCC1CCN(CCN2CCc3ccc4c(c3C2)OCO4)CC1)c1ccc(-c2ccc(C(F)(F)F)cc2)cc1	93% (active)
CCNc1cc(C)nc(Nc2ccc(NC(=O)c3ccco3)cc2)n1	95% (active)
CN(C)Cc1cccc(-c2cnc(N)c(-c3nc4ccc(S(C)(=O)=O)cc4[nH]3)c2)c1	100% (active)
O=c1ccc(-c2nc3cc(Cl)c(Cl)cc3n2Cc2ccc(Cl)cc2Cl)c[nH]1	88% (active)
CCc1c(C)nc(-n2nc(C)cc2NC(=O)c2cccc3ccccc23)[nH]c1=O	98% (active)
COc1ccc2c(=O)c3ccc(OC)cc3[nH]c2c1	93% (active)
NS(=O)(=O)c1ccccc1Nc1nc(Nc2ccc(N3CCOCC3)cc2)nc2c1CCC2	96% (active)
Nc1nonc1-c1nc2c(-c3cccc(Cl)c3)nccc2n1CCCNC(=O)Cc1ccc(Cl)cc1	94% (active)
Cc1ccc(O)c(C(=O)c2cnc3c(c2)c(-c2ccc(F)cc2)c(C#N)c(=O)n3C)c1	93% (active)
Cc1noc(C)c1-c1cccc(CNCc2ccc(-c3ccc(-c4nc5ccc(C(F)(F)F)cc5[nH]4)s3)cc2)c1	102% (active)
COc1ccc2nccc(N3CCC(O)(CCNCc4ccc5c(n4)NC(=O)CO5)CC3)c2n1	100% (active)

SMILES	growth inhibition
COc1ccc(NC(=O)[C@H](Cc2ccccc2)Nc2cc(C)nc(NCCN3CCCC3)n2)cc1	97% (active)
CCOc1cc2ncnc(Nc3cc(Cl)c(Cl)c(Cl)c3)c2cc1OCC	102% (active)
Cc1cccc(Nc2nccc(NCC(O)c3ccc(C(F)(F)F)cc3)n2)c1 (stereo not given)	101% (active)
Cn1cncc1C(=O)Nc1cccc(-c2ccc(-c3nc4ccccc4[nH]3)cc2)c1	99% (active)
CCN(CC)CC(O)Cc1c2ccc([N+](=O)[O-])cc2nc2cc(OC)c(OC)cc12 (stereo not given)	100% (active)
O=C(Nc1ccccc1F)NC1CCN(c2ccnc(Nc3ccc(F)cc3)n2)C1 (stereo not given)	95% (active)
O=C(NCCN1CCN(S(=O)(=O)c2ccc(OC3CCNCC3)c(Br)c2)CC1)c1ccc(Cl)c(Cl)c1	89% (active)
O=C(/C=C/c1ccc(Cl)c(Cl)c1)NCCCCCCN1CCCN(C(=O)Nc2ccc(Cl)c(C(F)(F)F)c2)CC1	101% (active)
C[C@@H](Oc1cc(-n2cnc3ccc(OCC4CCN(S(C)(=O)=O)CC4)cc32)sc1C(N)=O)c1ccccc1C(F)(F)F	84% (active)
c1cc(CNCC2CCCO2)cc(-c2ccc(-c3nc4ccccc4[nH]3)s2)c1 (stereo not given)	95% (active)
COC(=O)c1cccc(CNCc2ccc(-c3ccc(-c4nc5c(C)cccc5[nH]4)s3)cc2)c1	101% (active)
COc1ccc(NC(=O)NC2CCN(CCCOc3cc(C)nc4ccccc34)CC2)cc1OC	97% (active)
COc1cccc(NC(=O)c2ccc(NCCCN3CCC(C)CC3)c([N+](=O)[O-])c2)c1	100% (active)
Nc1c2ccccc2nc2cc(Cl)ccc12	103% (active)
COc1ccc2nccc(N3CCC(CCNCc4ccc5c(n4)NC(=O)CO5)CC3)c2n1	101% (active)
Cc1cc(N(C)C)nc(Nc2ccc(NC(=O)c3ccccc3C)cc2)n1	93% (active)
CN1CCN(c2cc(NC(=O)c3ccc(-c4ccc(Cl)cc4)cc3)ccc2Cl)CC1	99% (active)
Oc1ccc(CCNc2nc(N/N=C/C=C/c3ccc(Cl)cc3)nc(N3CCNCC3)n2)cc1	98% (active)
COc1ccc2nccc(N3CCC(SCCNCc4cc5c(cn4)OCCO5)C3)c2n1 (stereo not given)	101% (active)
COc1ccc2nccc([C@@H](O)CN3CCC(NCc4ccc5c(c4)NC(=O)CO5)CC3)c2c1	99% (active)
